In the library only some 3.5% were active in any assay of this set; here they are far more common.
MITF primary – inhibitors of human MITF; inhibition, % at 2.6 µM; AlphaScreen MITF homodimerization, bead proximity signal; 0.91% of 650,000 active; in the data active means inhibition above about 50%;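 further: 0% = vehicle wells with protein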
GPR151 activ – human GPR151 activation; PathHunter beta-arrestin GPR151 cells, luminescence; activation, % at 11.2 µM; AID 1508602; 1% of 650,000 active; Q8TDV0; in the data active means activation above about 4.9%;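 further: 0% = median of compound wells and 100% = cells with positive control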
TEAD-YAP block – TEAD-YAP interaction inhibition; HEK-TIYL cells, TEAD-Gal4/YAP UAS-luciferase luminescence; inhibition, % at 9.12 µM; AID 1259422; 1.4% of 640,000 active; in the data active means inhibition above about 32%;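 further: 0% = median of test compound wells and 100% = reference inhibitor wells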
FBW7 activator – activators of human E3 ligase FBW7; AID 1259310; normalized activity (activation), % at 26.1 µM; AlphaScreen FBW7–phospho-cyclin E peptide binding, activator screen; Q969H0; 0.13% of 650,000 active; in the data active means normalized activity above about 1.9%;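 further: purified mutant Fbw7 with reduced substrate affinity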
Target sequence (Q969H0 whole entry, looked up): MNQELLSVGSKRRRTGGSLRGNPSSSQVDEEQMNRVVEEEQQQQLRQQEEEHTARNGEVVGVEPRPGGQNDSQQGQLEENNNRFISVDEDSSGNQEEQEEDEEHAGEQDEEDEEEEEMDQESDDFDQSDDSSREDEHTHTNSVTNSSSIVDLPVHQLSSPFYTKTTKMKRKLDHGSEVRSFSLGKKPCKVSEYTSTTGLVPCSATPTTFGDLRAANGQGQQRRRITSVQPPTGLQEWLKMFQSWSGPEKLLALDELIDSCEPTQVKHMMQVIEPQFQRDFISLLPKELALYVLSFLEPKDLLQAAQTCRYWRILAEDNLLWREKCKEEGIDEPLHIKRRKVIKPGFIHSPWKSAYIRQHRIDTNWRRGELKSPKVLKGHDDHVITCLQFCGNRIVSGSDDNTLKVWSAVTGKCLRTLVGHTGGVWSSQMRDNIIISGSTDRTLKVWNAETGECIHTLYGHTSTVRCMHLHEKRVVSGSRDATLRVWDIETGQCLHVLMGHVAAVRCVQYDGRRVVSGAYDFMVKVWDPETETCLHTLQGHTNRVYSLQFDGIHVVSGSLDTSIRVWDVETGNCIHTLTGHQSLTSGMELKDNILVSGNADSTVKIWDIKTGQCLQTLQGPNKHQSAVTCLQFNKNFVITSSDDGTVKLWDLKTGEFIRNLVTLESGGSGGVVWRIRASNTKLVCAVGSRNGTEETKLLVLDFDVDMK
The depositor's hits bear a star.

SMILES	MITF primary	GPR151 activ	TEAD-YAP block	FBW7 activator
COc1ccc(C2CC(=O)C3=C(C2)NC(C)=C(C(=O)OC2CCCCC2)C3c2cccc(C)c2)cc1OC (centres undefined)	7	0	46*	0
Nc1cccc2c1C(=O)N(c1ccc3ccccc3c1)C2=O	1	0	-54	2.4*
CC(=O)NC(c1ccccc1Cl)c1cc([N+](=O)[O-])c2cccnc2c1O (centres undefined)	90*	-1	4	-1
COC(=O)c1c(-c2ccccc2)csc1NC(C)=O	13	1	1	0
CC(C(=O)Nc1ccccc1)N(c1ccc(Oc2ccccc2)cc1)S(C)(=O)=O (centres undefined)	16	-1	4	0
Nn1c(SCC(=O)c2ccc(O)cc2O)nnc1-c1cc(Cl)ccc1Cl	-5	2	42*	0
Cc1ccccc1C(=O)NC(C(C)C)C(C)C	6	1	7	0
Cc1cc(C)cc(OCC(=O)OCc2c(C)noc2C)c1	9	2	-1	0
COc1cccc(-c2nnc(SCC(=O)N3CCOCC3)n2-c2ccccc2)c1	7	1	-5	0
CCn1cc(-c2ccc3cnc(Nc4ccc(-n5cnc(N6CCOCC6)n5)cc4)nc3c2Cl)cn1	12	0	0	0
COc1ccc2cc3c(N)nn(C(=O)c4cccnc4)c3nc2c1	-11	0	32*	0
CCN(c1cccc(C)c1)S(=O)(=O)c1ccc2[nH]cc(C(=O)NCc3ccccc3OC)c(=O)c2c1	22	0	8	0
O=C(COc1ccccc1[N+](=O)[O-])Nc1ccccc1Cl	18	0	-49	0
COc1ccc(O)c(C2=Nc3ccccc3N=C(c3ccccc3)C2)c1	10	2	-46	2.1*
CCOC(=O)C1=C(c2ccccc2)N=c2s/c(=C\c3cccc(O)c3)c(=O)n2C1c1cc(C(C)C)c(OC)cc1C (centres undefined)	-4	-1	4	1
CCOC(=O)c1[nH]c2c(c1C)C(=O)CC(c1cccc(OC)c1)C2 (centres undefined)	-3	1	44*	0
c1ccc(OCCOCCN2CCNCC2)cc1	36	1	3	0
Cc1sc2ncnc(Sc3nnc4cc(C)c5ccccc5n34)c2c1C	-2	-1	1	0
CCCNc1nc(Nc2cc(OC)c(OC)c(OC)c2)nc2c1ncn2-c1ccsc1	-6	0	23	0
Cc1nc(SCc2nnc(-c3ccccc3)o2)c(C#N)c(C)c1C	-3	0	92*	0
CCC(=O)N(/C=C1\Sc2ccccc2C1=O)c1ccccc1OC	-2	1	83*	0
c1csc(-c2cnc3ccc(NC4CCOCC4)nn23)c1	-8	-1	47*	0
COc1ccc(C2=C/C(=C/c3ccco3)C(=O)O2)cc1OC	74*	-1	-3	0
CCCCS(=O)(=O)CC(COC(=O)c1ccccc1)S(=O)(=O)CCCC (centres undefined)	11	0	33*	0
c1ccc(COc2ccc(OCCCCN3CCNCC3)cc2)cc1	56*	0	-14	0
SMILES	MITF primary	GPR151 activ	TEAD-YAP block	FBW7 activator
CCOC(=O)c1oc2ccccc2c1NC(=O)c1ccccc1C	11	0	-2	0
Cc1ccccc1-c1nc2s/c(=C\c3ccco3)c(=O)n2n1	9	-1	9	0
CC(C)n1cnc2c(NCc3nc4ccccc4[nH]3)nc(N3CCN(Cc4ccc5c(c4)OCO5)CC3)nc21	9	0	68*	0
O=c1c(CN2CCSCC2)coc2ccccc12	14	0	3	1
COC(=O)c1ccc(C(=O)Nc2nc3c(s2)CCCC3)cc1	-10	-4	-77	0
Cc1cc(C2C(=O)c3ccccc3C2=O)nc2ccccc12	-9	0	49*	0
O=C(c1cnn2c(C(F)(F)F)cc(-c3ccc4c(c3)OCO4)nc12)N1CCN(Cc2ccccc2)CC1	0	-1	-20	0
Nc1ncnc(Oc2ccc(Cl)cc2)c1[N+](=O)[O-]	14	-1	13	0
CCCNc1nc(Nc2ccc3ncccc3c2)nc2c1ncn2-c1ccccc1	5	2	34*	0
Cc1c(N)cccc1-c1nc2ccccc2s1	0	-2	35*	0
Oc1c(C(Nc2ccccn2)c2ccc(Br)cc2)ccc2cccnc12 (centres undefined)	14	1	84*	0
Cc1cncc2cccc(NC3CCCNC3)c12 (centres undefined)	-2	1	94*	0
COCCN1C(=O)/C(=C\c2ccc(Cl)cc2Cl)C(C(=O)OC)=C1C	8	0	2	0
CC1CCc2nn(CC(=O)NC(C)c3ccccc3)cc2C1 (centres undefined)	-1	0	-9	0
COc1cc([N+](=O)[O-])cc(/C=N/NC(=O)c2cc(C)[nH]n2)c1O	59*	-1	-5	-1
CN(C)S(=O)(=O)Nc1ccc(OCc2ccccc2)cc1	12	-1	-23	1.9*
COc1ccc(-c2cc(-c3ccccc3)nc(SC3CC(=O)N(c4ccc(C)cc4)C3=O)c2C#N)cc1 (centres undefined)	8	-1	9	0
Cc1nc2ncccn2c1-c1csc(Nc2ccc(Cl)cc2)n1	-2	-1	54*	0
c1ccc(N2CNN(c3ccccc3)CN2)cc1	2	2	-4	0
COc1cc(COc2ccc3c(C)cc(=O)oc3c2)cc(OC)c1OC	-8	2	56*	0
Cc1ccc([N+](=O)[O-])cc1NC(=O)c1cc(=O)c2ccccc2o1	7	1	0	0
c1cnc2ccc(Nc3cc(NCc4nc5ccccc5[nH]4)ncn3)cc2c1	-11	0	-25	0
COc1ccc(OC)c(/C=C2\C(=O)NN(c3ccc(Cl)cc3)C2=O)c1	-5	0	8	0
CN(C)CCN(C)c1nc([C@H](N)Cc2cccc(F)c2)nc2ccc(-c3cn[nH]c3)cc12	30	0	-1	2.7*
Cc1c(C(=O)OCc2ccccc2)[nH]c2c1C(=O)CC(c1ccco1)C2 (centres undefined)	15	0	57*	0
O=C(CCC(=O)Nc1cccc(Cl)c1)N/N=C/c1ccccc1O	56*	0	7	0
CCOc1ccccc1-c1cc(C(=O)N/N=C/c2cccc(OCC)c2O)[nH]n1	18	-2	69*	0
COc1cccc(C(=O)/C=C/Nc2ccccc2OC)c1	2	-6	64*	0
Fc1cc(-c2ccnc(Nc3ccc(-n4cnc(C(F)(F)F)n4)cc3)n2)cc(N2CCN(C3CC3)CC2)c1	13	-1	9	0
CCOC(=O)N1CCN(C(=O)C2CCN(Cc3cccc(OC)c3O)CC2)CC1	55*	-1	-6	0

Screens deposited in PubChem BioAssay by The Scripps Research Institute Molecular Screening Center.
